Screens as filed in PubChem.
In the library only some 1.6% were active in any assay of this set; here they are far more common.
HUVEC tox IL1B – HUVEC cytotoxicity counter-screen, IL-1B stimulated. HUVEC cell count loss, Hoechst imaging. cell count reduction, % at 2 µM. actives 0.41% (n = 94,000);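 active = cell count reduction more than 3 SD above the screen-wide mean, cut at about 70% in these data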
IL1B NFkB pot – enhances IL-1B driven NFkB nuclear translocation | HUVEC IL-1B NFkB p65 nuclear translocation imaging | activation, % at 2 µM | actives 0.3% (n = 94,000) | AID 819;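 active = activation above 40%, about the mean plus 3 SD, also judged a hit on visual image review; inconclusive = activation above 40% but not a hit on visual review; inactive = activation not above 40% and no visual hit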;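 also: percent activation is computed from the nuclear over cytoplasmic p65 intensity ratio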
VCAM1 TNFa inh – reduces TNF alpha induced VCAM1 expression in HUVEC; HUVEC TNFa-induced VCAM-1 immunofluorescence, high-content imaging; inhibition, % at 2 µM; actives 0.48% (n = 95,000); AID 802;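 active = inhibition above the batch mean plus 3 SD, with images confirmed as a hit by eye, cut at about 37% in these data; inconclusive = inhibition above that limit but hit not confirmed in images; inactive = inhibition not above that limit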
TNFa cytotox – HUVEC cytotoxicity counter-screen, TNF alpha stimulated | cell count reduction, % at 2 µM | HUVEC TNFalpha-stimulated, Hoechst cell count, imaging | actives 0.17% (n = 93,000);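 active = cell count reduction exceeding the screen mean by over 5 SD, scaled to untreated wells per plate, cut at about 78% in these data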;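 also: cells counted after 24 h of TNF alpha exposure following the 1 h pretreatment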
F-actin modifier – cytoskeleton assembly modification; HUVEC TNFa F-actin phalloidin imaging, high content; inhibition, % at 2 µM; actives 0.18% (n = 91,000); AID 836;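 active = inhibition above the batch mean plus 3 SD and confirmed as a hit by visual image inspection, cut at about 30% in these data, passing the limit was not always enough; inconclusive = above the inhibition threshold but rejected on visual inspection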
IL1B NFkB inh – blocks IL-1B driven NFkB nuclear translocation in HUVEC cells | HUVEC IL-1B NFkB p65 nuclear translocation imaging | inhibition, % at 2 µM | actives 0.43% (n = 94,000) | AID 796;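 active = inhibition above about 30% together with a positive call from visual inspection of the well image, limit read from the data; inconclusive = inhibition above a set limit but visual check negative; inactive = inhibition not above a set limit, visual check negative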;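 also: nuclear over cytoplasmic p65 intensity ratio measured by imaging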
Large screens that a line does not name were inactive.

OCCNCC(O)Cn1ccc2ccccc21 (stereo not drawn)	VCAM1 TNFa inh 100 (no result: TNFa cytotox, F-actin modifier)
O=C(Cn1nnc2ccccc21)NCc1ccccc1	none
Cc1ccc(S(=O)(=O)c2nc(-c3ccccc3)oc2NCc2cccnc2)cc1	IL1B NFkB inh 32.1
CC(=O)Nc1c(C(=O)N2CCN(c3ncccn3)CC2)cnn1-c1ccccc1Cl	IL1B NFkB pot 40.0
Cn1nc(-c2ccc(OCC(=O)NCC3CCCO3)cc2)c2ccccc2c1=O (stereo not drawn)	none
CCC1c2ccc(C)n2CCN1C(=O)Nc1ccccc1C(=O)OC (stereo not drawn)	HUVEC tox IL1B 92
COc1ccc(C=NCCC2(O)CC(C)N(C)CC2C)cc1 (stereo not drawn)	IL1B NFkB inh 40
C=CCNC(=O)C1CC(=O)N(c2ccc(OCC(=O)Nc3ccccc3)cc2)C1 (stereo not drawn)	none
CN1c2ccccc2Oc2c(c(=O)n(C)c(=O)n2C)C1c1cccc([N+](=O)[O-])c1 (stereo not drawn)	none
CCc1nnc(NC(=O)c2cccnc2)s1	IL1B NFkB pot 147.3
CCCCCOc1ccc(Br)cc1/C(C)=N/NC1=NCCN1	F-actin modifier 49.3
CCCCCC(=O)NC(=S)Nc1ccccc1C(=O)OC	none
COc1ccc(-c2nc(CS(=O)CC(=O)NCc3cccnc3)c(C)o2)cc1 (stereo not drawn)	TNFa cytotox 82.2
COCCNC(=O)C(c1cccs1)N(Cc1cccs1)C(=O)Cn1nnc2ccccc21 (stereo not drawn)	F-actin modifier 32
Nc1c(C(=O)c2ccccc2)sc2snc(SCC(=O)c3ccccc3)c12	none
N#CC1=C(N)Oc2cc(O)ccc2C1c1cccs1 (stereo not drawn)	none
CC(c1ccccc1)C1C(C#N)=C(N)OC2=C1C(=O)CCC2 (stereo not drawn)	IL1B NFkB pot 116
CC(C)Oc1ccc(N2CC(C(=O)Nc3ccc(N4CCOCC4)cc3)CC2=O)cc1 (stereo not drawn)	none (no result: TNFa cytotox)
CCN(CC)c1ccc(C2=NNC(=O)CC2C)cc1[N+](=O)[O-] (stereo not drawn)	VCAM1 TNFa inh 78
O=C(Nc1ccccc1Cl)N1CCN(c2ncccn2)CC1	none
C=CCn1c(SCC(N)=O)nnc1-c1cc(Br)ccc1O	none (no result: TNFa cytotox)
O=C(Cn1nnc(-c2ccccc2Cl)n1)NCc1ccc2c(c1)OCO2	none
CCOc1ccc(Nc2cc(C)nc(N3CCOCC3)n2)cc1	none
CCOC(=O)c1oc2ccccc2c1NC(=O)Cc1cccs1	VCAM1 TNFa inh 83.0
CNC(=O)CN(c1ccc(OC)cc1)S(=O)(=O)c1ccc(F)cc1	VCAM1 TNFa inh 92.9
OCCN(CC(O)Cn1ccc2ccccc21)CC(O)Cn1ccc2ccccc21 (stereo not drawn)	none
O=C(NCCN1Cc2ccccc2C1=O)c1cccs1	none
Nc1nnnn1/N=C/C(Br)=C/c1ccccc1	VCAM1 TNFa inh 54
O=C(CN1CCC(n2nnc3cc(F)ccc32)CC1)Nc1ccc2c(c1)CCC2	none
Cc1c(Cl)cccc1NC(=O)CN1CCC(C(O)(c2ccccc2)c2ccccc2)CC1	IL1B NFkB inh 49
Cc1cccc(C)c1OCC(O)CNS(=O)(=O)c1ccccc1C(=O)N1CCOCC1 (stereo not drawn)	none
CC(C)CC(=O)NC1(C(F)(F)F)C(=O)N(Cc2ccccc2)C2=C1C(=O)CC(C)(C)C2 (stereo not drawn)	IL1B NFkB inh 33
COc1ccc(CC(=O)Nc2c3c(nn2-c2cccc(C)c2C)CS(=O)C3)cc1OC (stereo not drawn)	none
Cc1ccc(OCC(O)CNS(=O)(=O)c2ccccc2C(=O)N2CCCCC2)cc1 (stereo not drawn)	F-actin modifier 43.6
Cc1oc(C(C)(C)C)cc1C(=O)N1CCCC1C(=O)O (stereo not drawn)	none
O=C(NO)c1ccc(C(=O)N(C2CCCCC2)C2CCCCC2)cc1	IL1B NFkB pot 44
O=C(c1ccc(COc2ccccc2Br)cc1)N1CCCCC1	IL1B NFkB pot 54.3
CCCCOC(=O)C1[C@H]2C(=O)N(CCc3ccccc3)C[C@]23C=C[C@H]1O3 (stereo partly drawn)	none
COc1ccc(CCNc2oc(-c3ccc(OC)c(OC)c3)nc2C#N)cc1	none
CCN(CC)S(=O)(=O)c1cccc(C(=O)N[C@H](C(=O)OCC(N)=O)C(C)C)c1	IL1B NFkB inh 34
CCn1c(=O)c2c(n3cnnc13)-c1ccccc1CC21CCCCC1	F-actin modifier 41.1
O=S(=O)(c1ccc(-n2cnnn2)cc1)N(C1CCCCC1)C1CCCCC1	none
CCOC(=O)c1[nH]c(C)c(C(=O)c2ccc(C)cc2)c1C	VCAM1 TNFa inh 47.5
O=C(O)C1CSC(c2ccccc2)N1C(=O)c1ccco1 (stereo not drawn)	none (no result: TNFa cytotox)
O=S(=O)(Nc1ccc(-n2cccc2)cc1)c1ccccc1	VCAM1 TNFa inh 39.5
CCc1cc2c(SCC(=O)c3ccc(Cl)s3)ncnc2s1	none
CCCCCCCCC(=O)Nc1cc(C)ccc1OC	none
COC1(OC)C(/C=C/c2ccc(Cl)cc2)C(C#N)(C#N)C1(OC)OC (stereo not drawn)	none
Cc1noc(C)c1C(=O)OCC(=O)NCCC1=CCCCC1	IL1B NFkB pot 113.5
N#C/C(=C/c1ccc(N2CCCCCC2)o1)c1cccc(F)c1	none
O=C1CCCN1c1ccc(S(=O)(=O)Oc2cccc(Cl)c2)cc1[N+](=O)[O-]	none
NC(=S)N/N=C\c1ccc(-c2cccc(Cl)c2Cl)o1	VCAM1 TNFa inh 80.2
Cc1cc(NC(=O)CSc2nc3ccccc3c(=O)n2C2CCCC2)no1	VCAM1 TNFa inh 67.7
COc1cc(C)c(S(=O)(=O)n2ccc(C)n2)cc1C	none
O=C(CCCCCN1C(=O)c2ccccc2C1=O)Nc1nccs1	VCAM1 TNFa inh 50
O=C(O)CCCCCNS(=O)(=O)c1ccc(Cl)cc1	IL1B NFkB inh 47
COCCCNC(=O)CN(Cc1ccc(Cl)cc1)S(C)(=O)=O	TNFa cytotox 97 (no result: VCAM1 TNFa inh)
CCCCCCCCCCn1c2c(c(=N)c3c1CCC3)CCC2	VCAM1 TNFa inh 87
NC(=S)N/N=C/c1ccc(-c2ccc(Cl)c(Cl)c2)o1	VCAM1 TNFa inh 67.8
CCCOC(=O)c1ccc(NC(=O)c2cc(OC)c(OC)c(OC)c2Br)cc1	none
COc1cccc(C2NC(=O)NC(C)=C2C(=O)OCCSC)c1OC (stereo not drawn)	none
Cc1cc(Cl)c(S(=O)(=O)N2CC(C)OC(C)C2)cc1OCC(N)=O (stereo not drawn)	none
O=S(=O)(c1ccc(N2CCN(CCO)CC2)nc1)N1CCCCC1	none
COc1ccc2nc(NC(=O)C3CCN(S(=O)(=O)c4cccc5nsnc45)CC3)sc2c1	none
Cc1ccc(Nc2cc(C)nn2-c2nc(C)cc(=O)[nH]2)cc1	IL1B NFkB inh 78
O=C(CS(=O)c1ccc(C(F)(F)F)cc1[N+](=O)[O-])Oc1ccccc1 (stereo not drawn)	VCAM1 TNFa inh 88
CO/N=C(/CNC(=O)c1ccc(Cl)cc1Cl)c1ccc(Cl)cc1	none
COc1ccc(CC(=O)N2CCN=C2SC)cc1	none
CC(/C=N\NC(=O)c1cccnc1)c1ccccc1 (stereo not drawn)	none
COc1cc(NC(=O)c2ccc(COCC(F)(F)F)o2)cc(OC)c1OC	VCAM1 TNFa inh 50
O=C(Cn1ncc(Cl)c(Cl)c1=O)c1ccc(Cl)cc1	none
